Measurements: PubChem BioAssay

Each compound was assayed against Torsin-1A (Homo sapiens) (UniProt O14656) (assay: torsin A mutant lysate binding on microarrays – cell lysate, small-molecule microarray, COS7 lysate, 635/667 nm fluorescence, primary screen (AID 1150;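 note: score pools 667 nm emission and signal to noise measuring lysate protein binding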)). Details: COS7 hTOR1A mutant lysate, 635 nm fluorescence, higher = more signal.
Chain of Torsin-1A (Homo sapiens) (O14656 whole entry, looked up): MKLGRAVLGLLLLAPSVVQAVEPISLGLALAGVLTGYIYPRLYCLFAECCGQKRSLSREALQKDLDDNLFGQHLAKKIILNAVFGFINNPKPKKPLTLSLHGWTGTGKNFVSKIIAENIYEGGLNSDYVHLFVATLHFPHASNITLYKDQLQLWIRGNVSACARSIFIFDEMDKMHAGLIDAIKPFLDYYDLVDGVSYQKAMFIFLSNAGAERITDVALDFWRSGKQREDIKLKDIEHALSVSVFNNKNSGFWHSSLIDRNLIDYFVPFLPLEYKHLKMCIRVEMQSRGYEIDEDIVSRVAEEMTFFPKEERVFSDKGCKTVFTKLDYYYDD

SMILES | composite z-score
CCOC(=O)[C@H](CC(C)C)NC(=O)CCC1CC(OC(=O)NCCc2ccc(F)cc2)CC2(CCCC(COC(=O)NCCCN3CCCC3=O)O2)O1 (some centres not stated) | 0.1
CC(CCC(=O)OC[C@H]1O[C@H](C#Cc2ccccc2)C=C[C@@H]1Oc1ccc(C)cc1)=NOC[C@@H](C)[C@H](OCc1ccccc1)C(C)C | -0.28
CCOC(=O)[C@H](Cc1ccccc1)NC(=O)CCC1CC(OC(=O)NCc2cccc3ccccc23)CC2(CCCC(COC(=O)NCCc3ccccc3OC)O2)O1 (some centres not stated) | 0.0946
COC(=O)[C@H](C)NC(=O)CCC1CC(OC(=O)NCCc2ccc(F)cc2)CC2(CCCC(COC(=O)NCCc3ccccc3OC)O2)O1 (some centres not stated) | 0.519
CCOC(=O)NN=C1C[C@@H](O)[C@@H](O)[C@@H]2[C@@H]3C(=O)N(C[C@@H]4CCCO4)C(=O)[C@@H]3CC[C@H]12 | 0.577
CON=C1c2cc(OC)ccc2O[C@H](c2cccc(OC)c2)[C@H]1O | 0.517
COC(=O)[C@H](C)NC(=O)CCC1CC(OC(=O)NCc2ccc3c(c2)OCO3)CC2(CCCC(COC(=O)NCCC(C)C)O2)O1 (some centres not stated) | 0.593
C[C@H]1C=CCC(=O)OC[C@H](C)C(=O)N2CCC[C@H]2C(=O)OC1 | 3.03
CCCNC(=O)OC[C@H]1O[C@H](CCON=C2C[C@@H](O)[C@@H](O)[C@@H]3[C@@H]4C(=O)N(CC)C(=O)[C@@H]4CC[C@@H]23)C=C[C@@H]1Oc1ccc(OC)cc1 | 0.43
COC(=O)[C@@H]1CC[C@H](C)[C@@H](c2ccc(C)cc2)N1C(=O)c1ccc(C=NO[C@@H](C)c2cc(-c3c(C)cc(C)cc3C)no2)cc1 | 0.763
CC(C)(C)N1C(=O)[C@H]2[C@H]3[C@H](O)[C@H](O)CC(=NNC(=O)OCc4ccccc4)[C@H]3CC[C@H]2C1=O | 0.591
CO[C@@H]1COC(=O)CC=C[C@H](C)[C@H](OC)COC(=O)[C@@H]2CCCN2C(=O)CC=C[C@H]1C | 1.22
Cc1cc2c(nc1C)CCCCN2CC(O)CN1CCCc2nc(-c3ccc(Br)cc3)ccc21 (configuration not stated) | 0.154
COc1ccc(O[C@H]2C=C[C@@H](C#Cc3ccccc3)O[C@@H]2CO)cc1 | -0.0971
C#CCCCON=C1C[C@@H](O)[C@@H](O)[C@@H]2[C@@H]3C(=O)N(C[C@@H]4CCCO4)C(=O)[C@@H]3CC[C@H]12 | 0.406
O=C1[C@H]2[C@H]3[C@H](O)[C@H](O)CC(=NO[C@@H]4O[C@H](CO)[C@@H](O)[C@H](O)[C@H]4O)[C@@H]3CC[C@H]2C(=O)N1c1cccc(Oc2ccccc2)c1 | 0.0995
CC#CCOCCC=C1c2ccccc2[C@@H](OC)[C@@H]1C | 0.481
CCOC(=O)[C@H](CC(C)C)NC(=O)CCC1CC(OC(=O)NCc2ccc3c(c2)OCO3)CC2(CCCC(COC(=O)NCCOc3ccccc3)O2)O1 (some centres not stated) | 0.387
CON=C(C)CCN1CCCCc2nc(C)c(C)cc21 | 0.816
C=CC[C@@H]1C=C[C@H](ON=CC[C@@H]2C=C[C@H](OC(C)=O)[C@@H](COC(C)=O)O2)[C@@H](CO)O1 | 0.259
C[C@@H]1CC[C@@H](C(=O)O)N[C@H]1c1cccc(N2CCOCC2)c1 | 0.944
CC(=O)OC[C@H]1O[C@H](CC=NOC[C@@H](O)COCc2ccco2)C=C[C@@H]1OC(C)=O | 3.65
CC(CCN1CCc2nc(-c3ccccc3)c(-c3ccccc3)cc2C1)=NO[C@H](C)c1cn([C@H](CO)Cc2ccccc2)nn1 | 1.23
CCOC(=O)CCN1C(=O)[C@H]2[C@H]3[C@H](O)[C@H](O)CC(=NNC(=O)OCc4ccc(OC)cc4)[C@H]3CC[C@H]2C1=O | 0.111
CC(=O)OC[C@H]1O[C@@H](ON=C(C)CCC(=O)OC[C@H]2O[C@H](C#Cc3ccccc3)C=C[C@@H]2Oc2ccc(C)cc2)[C@H](OC(C)=O)[C@@H](OC(C)=O)[C@@H]1OC(C)=O | 0.461
O=C1CCCC=C1C(O)c1ccc([N+](=O)[O-])cc1 (configuration not stated) | 0.0183

Each compound was assayed on Sonic hedgehog protein (Shh) (assay: Sonic hedgehog microarray binding compounds – biochemical, small-molecule microarray, 635/667 nm fluorescence, primary screen (AID 1151;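 note: Shh protein binding to compounds spotted on small-molecule microarray slides; score combines spot fluorescence intensity with signal-to-noise across triplicate slides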)). Details: 635 nm fluorescence, higher = more signal.

SMILES | composite z-score
CCOC(=O)[C@H](Cc1ccccc1)NC(=O)CCC1CC(OC(=O)NCc2ccc3c(c2)OCO3)CC2(CCCC(COC(=O)NCCOC)O2)O1 (some centres not stated) | 1.91
CCOC(=O)[C@H](Cc1ccccc1)NC(=O)CCC1CC(OC(=O)NCc2ccc3c(c2)OCO3)CC2(CCCC(COC(=O)NCCCN3CCCC3=O)O2)O1 (some centres not stated) | 1.53
COC(=O)[C@H](C)NC(=O)CCC1CC(OC(=O)NCCc2ccc(F)cc2)CC2(CCCC(COC(=O)NCCOc3ccccc3)O2)O1 (some centres not stated) | 1.46
O=C1CCCC=C1C(O)C1CCCCC1 (configuration not stated) | 0.628
CCOC(=O)NN=C1C[C@@H](O)[C@@H](O)[C@@H]2[C@@H]3C(=O)N(c4ccc(F)cc4F)C(=O)[C@@H]3CC[C@H]12 | 0.404
CC(=O)OC[C@H]1O[C@H](CC=NO[C@@H](C)c2cc(-c3c(C)cc(C)cc3C)no2)C=C[C@@H]1OC(C)=O | 0.0602
CCOC(=O)CCN1C(=O)[C@H]2[C@H]3[C@H](O)[C@H](O)CC(=NO[C@@H]4O[C@H](CO)[C@@H](O)[C@H](O)[C@H]4O)[C@H]3CC[C@H]2C1=O | 0.493
CCOC(=O)[C@H](CC(C)C)NC(=O)CCC1CC(OC(=O)NCCc2ccc(F)cc2)CC2(CCCC(COC(=O)NCc3cccc(C(F)(F)F)c3)O2)O1 (some centres not stated) | 0.909
C[C@H]1CC[C@@H](C(=O)O)N[C@@H]1c1cccc(N2CCCC2=O)c1 | 0.189
CC(=O)OC[C@H]1O[C@@H](ON=C2[C@H]3CCn4c(=O)n(-c5ccccc5)c(=O)n4[C@H]3[C@H](O)[C@@H]3O[C@H]23)[C@H](OC(C)=O)[C@@H](OC(C)=O)[C@@H]1OC(C)=O | 1.23
CCOC(=O)[C@H](CC(C)C)NC(=O)CCC1CC(OC(=O)NCCc2ccc(F)cc2)CC2(CCCC(COC(=O)NCCCN3CCCC3=O)O2)O1 (some centres not stated) | 0.894
CC(CCC(=O)OC[C@H]1O[C@H](C#Cc2ccccc2)C=C[C@@H]1Oc1ccc(C)cc1)=NOC[C@@H](C)[C@H](OCc1ccccc1)C(C)C | 0.0623
CCOC(=O)[C@H](Cc1ccccc1)NC(=O)CCC1CC(OC(=O)NCc2cccc3ccccc23)CC2(CCCC(COC(=O)NCCc3ccccc3OC)O2)O1 (some centres not stated) | 1.1
COC(=O)[C@H](C)NC(=O)CCC1CC(OC(=O)NCCc2ccc(F)cc2)CC2(CCCC(COC(=O)NCCc3ccccc3OC)O2)O1 (some centres not stated) | 0.985
CCOC(=O)NN=C1C[C@@H](O)[C@@H](O)[C@@H]2[C@@H]3C(=O)N(C[C@@H]4CCCO4)C(=O)[C@@H]3CC[C@H]12 | 0.225
CON=C1c2cc(OC)ccc2O[C@H](c2cccc(OC)c2)[C@H]1O | 0.755
COC(=O)[C@H](C)NC(=O)CCC1CC(OC(=O)NCc2ccc3c(c2)OCO3)CC2(CCCC(COC(=O)NCCC(C)C)O2)O1 (some centres not stated) | 1.13
C[C@H]1C=CCC(=O)OC[C@H](C)C(=O)N2CCC[C@H]2C(=O)OC1 | 2.35

SMILES | composite z-score
CCCNC(=O)OC[C@H]1O[C@H](CCON=C2C[C@@H](O)[C@@H](O)[C@@H]3[C@@H]4C(=O)N(CC)C(=O)[C@@H]4CC[C@@H]23)C=C[C@@H]1Oc1ccc(OC)cc1 | 1.33
COC(=O)[C@@H]1CC[C@H](C)[C@@H](c2ccc(C)cc2)N1C(=O)c1ccc(C=NO[C@@H](C)c2cc(-c3c(C)cc(C)cc3C)no2)cc1 | 0.707
CC(C)(C)N1C(=O)[C@H]2[C@H]3[C@H](O)[C@H](O)CC(=NNC(=O)OCc4ccccc4)[C@H]3CC[C@H]2C1=O | 0.897
CO[C@@H]1COC(=O)CC=C[C@H](C)[C@H](OC)COC(=O)[C@@H]2CCCN2C(=O)CC=C[C@H]1C | 1.83
Cc1cc2c(nc1C)CCCCN2CC(O)CN1CCCc2nc(-c3ccc(Br)cc3)ccc21 (configuration not stated) | 1.1
COc1ccc(O[C@H]2C=C[C@@H](C#Cc3ccccc3)O[C@@H]2CO)cc1 | 0.0864
C#CCCCON=C1C[C@@H](O)[C@@H](O)[C@@H]2[C@@H]3C(=O)N(C[C@@H]4CCCO4)C(=O)[C@@H]3CC[C@H]12 | 0.554
O=C1[C@H]2[C@H]3[C@H](O)[C@H](O)CC(=NO[C@@H]4O[C@H](CO)[C@@H](O)[C@H](O)[C@H]4O)[C@@H]3CC[C@H]2C(=O)N1c1cccc(Oc2ccccc2)c1 | 0.828
CC#CCOCCC=C1c2ccccc2[C@@H](OC)[C@@H]1C | 0.584
CCOC(=O)[C@H](CC(C)C)NC(=O)CCC1CC(OC(=O)NCc2ccc3c(c2)OCO3)CC2(CCCC(COC(=O)NCCOc3ccccc3)O2)O1 (some centres not stated) | 1.87
CON=C(C)CCN1CCCCc2nc(C)c(C)cc21 | 0.936
C=CC[C@@H]1C=C[C@H](ON=CC[C@@H]2C=C[C@H](OC(C)=O)[C@@H](COC(C)=O)O2)[C@@H](CO)O1 | 0.925
C[C@@H]1CC[C@@H](C(=O)O)N[C@H]1c1cccc(N2CCOCC2)c1 | 0.908
CC(=O)OC[C@H]1O[C@H](CC=NOC[C@@H](O)COCc2ccco2)C=C[C@@H]1OC(C)=O | 2.07
CC(CCN1CCc2nc(-c3ccccc3)c(-c3ccccc3)cc2C1)=NO[C@H](C)c1cn([C@H](CO)Cc2ccccc2)nn1 | 0.565
CCOC(=O)CCN1C(=O)[C@H]2[C@H]3[C@H](O)[C@H](O)CC(=NNC(=O)OCc4ccc(OC)cc4)[C@H]3CC[C@H]2C1=O | 0.236
CC(=O)OC[C@H]1O[C@@H](ON=C(C)CCC(=O)OC[C@H]2O[C@H](C#Cc3ccccc3)C=C[C@@H]2Oc2ccc(C)cc2)[C@H](OC(C)=O)[C@@H](OC(C)=O)[C@@H]1OC(C)=O | 1.19
O=C1CCCC=C1C(O)c1ccc([N+](=O)[O-])cc1 (configuration not stated) | -0.676
